# PLK1 PBD block: qHTS for Inhibitors of PLK1-PDB (polo-like kinase 1 - polo-box domain): Primary Screen; Potency, µM, without a hit: max response, negative = inhibition, most hits filed as inhibitors; hit rate 2.8% among 360,000; Serine/threonine-protein kinase PLK1 (Homo sapiens), P53350; Plk1 PBD binding of FITC phosphopeptide, fluorescence polarization; further: series mostly up to about 57 µM; on the % scale 0 is the no-effect control and ±100 the full control effect; nearly all actives have a fitted effect of over 65% in size
# GCN5L2 inh: qHTS Assay for Inhibitors of GCN5L2; Histone acetyltransferase KAT2A (Homo sapiens), Q92830; GCN5L2 HAT assay, ThioGlo1 CoA-SH fluorescence; Potency, µM (doses to about 58.9 µM), without a hit: top-dose activity change, negative = inhibition, hits mostly inhibitors; hit rate 0.21% among 390,000; further: on the % scale 0 is the no-effect control and ±100 the full control effect
#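 qHTS, 1536-well. 20nM enzyme, pH 7.5 HEPES/EDTA/Tween-20 buffer; 15 min compound preinc., RT. Start: 75uM H3(1-25), 70uM AcCoA, 50uM ThioGlo1. Read Ex340/Em540 at t=0 (autofluorescence flag) and t=20 min.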
# GLS inhibitor: qHTS for Inhibitors of Glutaminase (GLS); Glutaminase kidney isoform, mitochondrial (Homo sapiens), O94925; hit rate 0.21% among 410,000; GLS enzymatic activity, qHTS titration; Potency, µM (titrated, usually from 45.5 µM), for the others: at the highest dose activity change, negative = inhibition, actives largely listed as inhibitors; further: on the % scale 0 is the no-effect control and ±100 the full control effect
# Target sequence (O94925 whole entry, looked up, canonical isoform): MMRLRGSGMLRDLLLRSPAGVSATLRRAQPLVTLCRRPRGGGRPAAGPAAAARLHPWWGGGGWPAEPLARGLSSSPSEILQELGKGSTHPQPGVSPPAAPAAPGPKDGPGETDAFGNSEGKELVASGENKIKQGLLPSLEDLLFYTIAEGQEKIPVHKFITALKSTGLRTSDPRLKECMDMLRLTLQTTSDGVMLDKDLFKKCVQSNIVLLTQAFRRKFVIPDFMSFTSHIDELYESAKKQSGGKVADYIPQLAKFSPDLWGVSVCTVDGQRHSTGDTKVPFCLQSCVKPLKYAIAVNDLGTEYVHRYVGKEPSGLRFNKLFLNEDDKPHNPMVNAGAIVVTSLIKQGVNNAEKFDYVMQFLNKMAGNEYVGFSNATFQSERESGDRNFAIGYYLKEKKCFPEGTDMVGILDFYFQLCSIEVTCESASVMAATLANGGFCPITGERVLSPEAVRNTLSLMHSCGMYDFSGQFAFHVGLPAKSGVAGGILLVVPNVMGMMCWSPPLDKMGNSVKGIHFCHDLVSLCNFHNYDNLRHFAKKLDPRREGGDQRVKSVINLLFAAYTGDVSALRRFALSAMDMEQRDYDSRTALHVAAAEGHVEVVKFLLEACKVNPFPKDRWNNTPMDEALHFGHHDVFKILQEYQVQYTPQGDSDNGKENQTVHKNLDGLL
#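 hKGA in 45 mM KH2PO4 (pH 8.2), 0.02% Tween-20 with compound, then 1mM L-Glutamine (stock as added) plus glutamate oxidase/HRP/Amplex red coupling mix. Fluorescence read initially and after 30 min at RT; signal change reflects glutamate formation.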
# PKM2 act: qHTS Assay for Activators of Human Muscle isoform 2 Pyruvate Kinase | Pyruvate kinase PKM (Homo sapiens), P14618 | purified PKM2, Kinase-Glo ATP luminescence, activation; response scale: 0% is enzyme alone, no compound | Potency, µM (series often up to 57.5 µM), for the others: at the top dose activation, actives largely listed as activators | hit rate 0.34% among 260,000; further: on the % scale 0 is the no-effect control and ±100 the full control effect; nearly all actives have a fitted effect of over 55% in size
#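 Purified hPK-M2 (>95% pure) converted ADP (0.1 mM final) to ATP with 0.5 mM PEP in 50 mM imidazole pH7.2, KCl, MgCl2, Tween 20, BSA; 1 h at room temperature. ATP detected by Kinase-Glo luminescence.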
# Mito fusion yeast: qHTS Assay for Small Molecule Inhibitors of Mitochondrial Division or Activators of Mitochondrial Fusion. S. cerevisiae fusion-defective mutant growth rescue, CellTiterGlo 48 h. Potency, µM (highest dose often 46.1 µM), without a hit: top-dose growth rescue (activation), actives largely listed as activators. hit rate 0.23% among 320,000; further: % of control where 0% means no effect; nearly all actives have a fitted effect of over 45% in size
#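 Compounds are tested for their ability to restore growth of mitochondrial fusion-defective yeast strains at non-permissive 37C in YPEG medium over 48 hours. Viability is quantified by luciferase luminescence.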
# VDR inhibitor: Inhibitors of the vitamin D receptor (VDR): qHTS | Vitamin D3 receptor (Homo sapiens), P11473 | VDR-SRC2-3 peptide fluorescence polarization, 2 h | AID 504847, 2011 | Potency, µM, for the others: max response, negative = inhibition, usual class: inhibitors | hit rate 0.93% among 400,000; further: on the % scale 0 is the no-effect control and ±100 the full control effect
#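 Compounds are added to VDR with labelled SRC2-3 coactivator peptide and held 2 h at room temperature. Inhibition of the VDR–peptide interaction is then read as a change in fluorescence polarization.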
# Starred values were filed as active, the others as inactive; u = inconclusive; x = no result shown; ! = not confirmed by another sample. Rows were chosen to be rich in hits. Some 3.4% of all compounds tested hit in one or more screens of this group. The call rests on the fitted dose curve; in most records, active means well fitted curve in the direction sought with a large enough effect; inconclusive means small, poorly fitted or top-dose-only effect, or another doubt; inactive means no such curve, though single readings can be large; an effect the other way counts as inactive or inconclusive. Potency means the concentration at half of the fitted maximal effect.
SMILES,PLK1 PBD block,GCN5L2 inh,GLS inhibitor,PKM2 act,Mito fusion yeast,VDR inhibitor
COc1ccc(NC(=O)Nc2cccc(-c3cn4cccnc4n3)c2)cc1,x,-10%,2%,x,x,-4%
CCc1nn(CC(=O)N2CCN(C)CC2)c(=O)c2cccn12,-9%,-8%,-5%,-13%,-2%,0%
O=C(O)Cn1c2ccccc2c2n[nH]c(=S)nc21,27µM*,-26%,-19%,-7%,4%,-15%
CC/C=C\C/C=C\C/C=C\C/C=C\C/C=C\C/C=C\CCC(=O)NCCCC(=O)O,x,x,x,x,x,-14%
O=C(CSc1nc2scc(-c3ccco3)c2c(=O)n1-c1ccccc1)N1CCOCC1,-4%,-22%,6%,13%,8%,-16%
CC1=CC(C)(C)N2C(=O)C(=Nc3ccc(O)cc3)c3cccc1c32,4.7µM*,0%,u,u,-6%,u
CN1CC=C2C(C#N)=C(N)C(C#N)(C#N)[C@H](c3cccs3)[C@H]2C1,21µM*,-5%,-14%,-4%,-4%,u
COc1ccc(CNC(=O)c2ccc(CNS(=O)(=O)c3ccc(OC)cc3)cc2)cc1,x,3%,-2%,x,x,-27%
Oc1ccc2ccccc2c1SSc1c(O)ccc2ccccc12,x,u,x,x,6%,10µM*
CNC(=O)c1ccsc1NC(=O)c1ccc2c(c1)CCCC2,-11%,-4%,2%,-9%,5.6µM*,-4%
COc1ccc2oc3c(ccc[n+]3C)c(=O)c2c1,-9%,x,31%,x,x,x
CC(C)CCNC(=O)c1onc(CSc2ccccn2)c1C(=O)NCCC(C)C,27µM*,x,8%,x,x,u
O=C(CN1CCN(c2ccc(F)cc2)CC1)Nc1nccs1,24µM*,-5%,44%,x,9%,-6%
Cc1ccccc1N/C(=N/S(=O)(=O)c1ccccc1)c1ccc(F)cc1,38µM*,-1%,-1%,-5%,8%,-16%
CCCCC/C=C\C/C=C\CCCCCCCC(=O)NC(C)C(=O)O (stereo not drawn),x,x,x,x,x,-9%
Cc1nnc(-c2ccc(Oc3ccc(Cl)cc3)c([N+](=O)[O-])c2)o1,21µM*,-2%,-5%,-3%,0%,u
c1csc(CNc2ncncc2-c2ccoc2)c1,x,-13%,x,x,x,50µM*
CC1(C)CC(=O)C=C(c2cccc(Br)c2)C1,27µM*,-10%,9%,x,11%,u
CCC(Oc1ccccc1)C(=O)NC1C(=O)N2C1SC(C)(C)C2C(=O)O (stereo not drawn),-1%,-16%,25µM*,-19%,-3%,4%
CC(C)(C)n1ncc2c(=O)n(Cc3cccc(Cn4cnc5c(cnn5C(C)(C)C)c4=O)c3F)cnc21,x,-3%,4%,x,x,3%
CCOc1ccc(-c2nnn(CCC#N)n2)cc1OC,19µM*,-4%,0%,0%,-5%,u
CCN(CC(=O)Nc1ccc(NC(C)=O)cc1)C(=O)CSc1ncnc2sc(C)c(C)c12,-21%,-15%,1%,x,-3%,9%
CC(=O)c1ccc(S(=O)(=O)Nc2ccc(-c3cn4c(C)csc4n3)cc2)cc1,x,-9%,18%,x,x,25µM*
